Assay outcomes: PubChem, National Center for Advancing Translational Sciences (NCATS)
A selection: hits, their analogues and other compounds. The true share with any hit is near 2.9%.
GLP1R inv ag = GLP-1 receptor (human) inverse agonism; P43220; HEK293 GLP-1R CRE-luciferase, luminescence, 24 h; GLP-1R form is constitutively active; Potency, µM (top dose mostly 38.3 µM), for the others: top-dose activity change, negative = inhibition, hits mostly inhibitors; 410,000 tested, 1.6% active; also: potency is read from the fitted curve at half-maximal effect; % is scaled to controls: 0 for no effect and ±100 for the full control effect; nearly all actives have a fitted effect of over 55% in size
Target sequence (P43220 whole entry, looked up): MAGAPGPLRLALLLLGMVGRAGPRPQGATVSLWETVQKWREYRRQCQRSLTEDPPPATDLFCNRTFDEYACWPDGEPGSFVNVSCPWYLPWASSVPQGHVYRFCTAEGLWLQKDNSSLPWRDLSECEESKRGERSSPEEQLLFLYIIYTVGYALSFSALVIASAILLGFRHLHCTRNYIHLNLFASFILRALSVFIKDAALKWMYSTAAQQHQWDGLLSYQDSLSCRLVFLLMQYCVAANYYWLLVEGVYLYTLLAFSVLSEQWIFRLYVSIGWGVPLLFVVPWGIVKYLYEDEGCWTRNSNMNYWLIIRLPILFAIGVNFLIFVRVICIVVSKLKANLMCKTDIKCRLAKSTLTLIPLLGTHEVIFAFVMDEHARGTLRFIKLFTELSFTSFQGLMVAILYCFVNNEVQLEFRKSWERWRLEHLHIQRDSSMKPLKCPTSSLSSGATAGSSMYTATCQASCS
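Readout was luciferase luminescence, measured 12 min after detection reagent at room temperature. Beforehand, GLP-1R reporter HEK293 cells had sat 12 h, then received compounds for 24 hr at 37 deg C.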
GLP1R cytotox = cytotoxicity in counter-screen for GLP-1R inverse agonists; HEK293 cAMP-luciferase reporter cells, luminescence, 24 h; Potency, µM (highest dose often 38.3 µM), without a hit: top-dose activity change, negative = inhibition, actives largely listed as inhibitors; 410,000 tested, 0.13% active;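 also: loss of luciferase light is scored as toxicity; potency is read from the fitted curve at half-maximal effect; % is scaled to controls: 0 for no effect and ±100 for the full control effect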
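Quantitative HTS format, 1536 wells, 200 cells/uL seeded. Compounds: 23 nL, 24 h, 37 °C. Detection: luciferase reagent, luminescence at 12 min RT; decreased signal taken as cytotoxic.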
GLP-1R agonist = agonists of human GLP-1 receptor; P43220; Potency, µM (highest dose often 45.6 µM), without a hit: top-dose activation, hits mostly activators; HEK293 GLP-1R CRE-luciferase, luminescence, 4-6 h; cells express a hypersensitive GLP-1R form; AID 624172; 380,000 tested, 0.007% active; also: potency is read from the fitted curve at half-maximal effect; % of control where 0% means no effect
ClpP mod = qHTS Assay for Activators of ClpP; AID 651965, 2013; Potency, µM (doses to about 57.5 µM), inactives show at the highest dose activity change, negative = active; 340,000 tested, 1.9% active; ATP-dependent Clp protease proteolytic subunit (Bacillus subtilis (strain 168)), P80244; purified B. subtilis ClpP, FRET peptide cleavage, 20 min; active = well fitted falling curve with a large enough effect; inconclusive = small, poorly fitted or top-dose-only effect; inactive = no such curve, though single readings can be large or run the other way; also: potency is read from the fitted curve at half-maximal effect; the source files actives as falling curves though it sought activators and does not explain the sign; nearly all actives have a fitted effect of over 65% in size
Target sequence (P80244 whole entry, looked up): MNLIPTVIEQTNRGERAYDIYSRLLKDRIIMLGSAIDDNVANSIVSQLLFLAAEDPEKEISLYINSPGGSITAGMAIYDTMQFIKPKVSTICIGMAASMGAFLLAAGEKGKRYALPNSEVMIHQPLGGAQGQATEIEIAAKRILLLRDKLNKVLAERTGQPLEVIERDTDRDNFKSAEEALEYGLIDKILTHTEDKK
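Buffer: 100 mM Tris/HCl pH8, 100 mM KCl, 0.05% low protease BSA, 2.5% glycerol, 0.01% Tween-20. ClpP 10 microg/mL final; 20 min RT; delta FRET normalized to ADEP and DMSO controls.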
p53 reactivator = mutant p53 re-activation in reporter cells; H1299 p53-A138V BP100-luciferase reporter, luminescence, 24 h; Potency, µM (titrated, usually from 92.2 µM), inactives show top-dose activity change, positive = activation, actives largely listed as activators; 320,000 tested, 0.063% active; also: potency is read from the fitted curve at half-maximal effect; % of control where 0% means no effect; nearly all actives have a fitted effect of over 45% in size
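H1299 (p53-null), stable ts p53-A138V + BP100-Luc; 1000 cells/well, Opti-MEM/10% FBS; cpd 4 pt, 1:5; 24 h, 37 deg C, 5% CO2; detection reagent 10 min RT; luminescence.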
LDHA inh = blocks human lactate dehydrogenase A; P00338; purified LDHA, NADH/diaphorase-resazurin fluorescence; stronger effect = lower value; activity change, % (values are at about 110 or 230 µM); 480,000 tested, 0.15% active; in the data active = activity change below about -30%; inconclusive = mostly about -25% to -30%;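 also: plate controls were DMSO wells for no effect and wells without enzyme for full effect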
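Resorufin fluorescence (ex540/em590), read at 0 and 20 min after diaphorase/resazurin addition, reports the NADH left after a 5 min room-temperature reaction of 2 nM human LDH5 with 0.06 mM NADH and 0.2 mM pyruvate.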
* = called active by the depositor; ? = inconclusive; . = no result given; ! = not active in a repeat. Unless noted, calls follow the shape of the dose curve; as a rule, active = well fitted curve in the direction sought with a large enough effect; inconclusive = small, poorly fitted or top-dose-only effect, or another doubt; inactive = no such curve, though single readings can be large; an effect the other way counts as inactive or inconclusive.

SMILES	GLP1R inv ag	GLP1R cytotox	GLP-1R agonist	ClpP mod	p53 reactivator	LDHA inh
CC(C)(C)c1ccc(C(=O)NCCCn2ccnc2)cc1	-28%	-10%	12%	.	11%	-6
Cc1cccc(CC(=O)NC2CC(=O)N(c3ccc4c(c3)OCCO4)C2)c1 (configuration not stated)	1%	-6%	0%	2%	.	2
Cc1cc2ncn(-c3ncnc4sc5c(c34)CCCC5)c2cc1C	-44%	6%	16%	-6%	3%	-6
CCN(CC)S(=O)(=O)c1cccc(NC(=O)CNC2CCCCCC2)c1	7.9µM*	-4%	-7%	1%	-2%	-11
Cc1ccc(CN2CCSc3ccc(C(=O)NCC4CCCO4)cc32)cc1 (configuration not stated)	?	0%	2%	4%	-5%	5
CC(C(=O)NC(=O)NC12CC3CC(CC(C3)C1)C2)n1cnc2c1c(=O)n(C)c(=O)n2C (configuration not stated)	.	.	.	.	.	-31*
CCCOc1ccccc1Cn1c(=O)oc2ccc(C)cc21	?	1%	3%	0%	-5%	-1
CC1CN(C(=O)N2CCC(C(=O)NC3CCCCCC3)CC2)c2ccccc2O1 (configuration not stated)	9%	-4%	.	-1%	.	-10
CC(C)NCC(O)(c1ccc(Cl)cc1)c1ccc(Cl)cc1	13µM*	-8%	17%	.	1%	2
O=C(CCn1cnc2onc(-c3ccc(F)cc3)c2c1=O)Nc1ccc(F)c(Cl)c1	13µM*	-10%	.	1%	.	-1
CCN(CC)S(=O)(=O)c1ccc2[nH]cc(C(=O)NCCN3CCCCCC3)c(=O)c2c1	4%	3%	1%	?	-11%	-7
CCc1ccccc1-n1c(-c2ccncc2)n[nH]c1=S	0%	4%	-6%	-1%	-9%	-5
COc1ccc(N=Cc2ccc(N(CCC#N)CCC#N)cc2)cc1	-6%	-11%	1%	0%	.	9
COc1ccc(OCC(=O)Nc2c(C(=O)N(CCN(C)C)Cc3ccco3)oc3ccccc23)cc1	7.9µM*	10%	5%	-14%	-7%	2
CCN1CCc2c(sc(NC(=O)c3ccc(S(=O)(=O)N4CCCC4)cc3)c2C(=O)NC)C1	43%	?	22%	-1%	35µM*	-2
Nc1nc(N)c2c(ccc3c2ccn3Cc2cccc([N+](=O)[O-])c2)n1	0.5µM*	?	-11%	-7%	.	-4
CCc1ccc(NC(=O)CC2C(=O)NCCN2C(=O)c2ccc(F)cc2)cc1 (configuration not stated)	-5%	14%	-2%	-2%	-15%	-10
Cc1ccc(S(=O)(=O)c2ccc(Oc3cccc(C)c3)cc2)cc1	10µM*	-3%	-4%	-1%	11%	1
COc1cc(CNC(=O)c2ccc3nc(Cc4ccccc4)oc3c2)cc(OC)c1OC	-3%	-1%	.	1%	.	2
N#Cc1c(-c2ccccc2)cc(-c2ccc3c(c2)OCO3)[nH]c1=O	6%	4%	0%	18µM*	-5%	-3
COc1ccc(C2c3c(n(C)c4ccccc34)C(=O)N2CC(=O)Nc2ccc(Cl)cc2)cc1 (configuration not stated)	-3%	7%	.	18µM*	.	-17
CC(C)NC(=O)CCCc1cn(C)c2ccccc12	2%	6%	-3%	32µM*	-3%	-4
O=C(NC1CCCC1)c1cc(-c2cccs2)on1	7%	-4%	14%	-7%	88%	-39*!
COc1cccc(C(C)NC(=O)c2c(F)cccc2Cl)c1 (configuration not stated)	-8%	-8%	0%	?	?	-6
CC(C)c1ccc(NC(=O)c2cccn2-c2nnc(N3CCCCC3)s2)cc1	?	8%	.	?	.	-3
SMILES	GLP1R inv ag	GLP1R cytotox	GLP-1R agonist	ClpP mod	p53 reactivator	LDHA inh
CC1(C(=O)Nc2cccc(-n3cnnn3)c2)Cc2ccccc2C(=O)O1 (configuration not stated)	12%	-9%	-6%	35µM*	-11%	-8
COCCCN(C(=S)Nc1ccc(C)cc1Cl)C(C)c1ccncc1 (configuration not stated)	?	7%	-2%	2%	21%	-2
COc1ccccc1NC(=O)CS(=O)(=O)c1cccc2nsnc12	0%	-6%	-7%	-1%	-6%	2
CCCCN1CCc2c([nH]c3ccccc23)C1=O	5%	10%	1%	20µM*	22%	-2
COc1ccc(CNC(=O)c2cnc3sc(N4CCCC4)nn3c2=O)cc1OC	2%	0%	.	16µM*	.	-5
CC(C)Cn1c(COc2ccc3cc(Br)ccc3c2)n[nH]c1=S	.	.	.	.	.	7
COc1ccc(N2CCN(C(=O)CN3C(=O)NC(C)(c4ccc5ccccc5c4)C3=O)CC2)cc1 (configuration not stated)	?	-13%	3%	28µM*	-5%	1
O=C1CS(=O)(=O)N(Cc2cccc(F)c2)c2ccc(Br)cc21	10µM*	-6%	-3%	1%	13%	0
COc1cccc(-c2ccc(-c3noc(-c4ccccc4F)n3)c(OC)n2)c1	-7%	-6%	-1%	14µM*	3%	-3
CCOC(=O)C1=C(C)NC(=O)NC1c1c(O)ccc2ccccc12 (configuration not stated)	-18%	0%	-3%	-4%	-1%	2
COc1ccccc1C(=O)OCCN1CCOCC1	25%	13%	-5%	-2%	4%	-3
CCn1cc(CN2CCCC(C(=O)Nc3cccc(-c4cc5ccccc5[nH]4)c3)C2)c(C)n1 (configuration not stated)	11µM*	?	1%	3%	?	-1
CCCCN(C(=O)c1ccc2c(c1)OCO2)c1ccccc1	10µM*	5%	12%	.	0%	-2
COc1cccc(OC)c1-c1nn2c(-c3n[nH]c4c3CCC4)nnc2s1	.	.	.	4%	.	3
